# Measured values as given in the supplement of paper PMC12636033.
# ± gives the standard deviation of the averaged measurements. The full ranking holds about 33,000 sequences; the median of “E-score (rank enrichment, -0.5 to 0.5)” is about -0.0075, and the highest 2% start at about 0.23. The list comes from a sample in which the highest values are over-represented; it also holds similar and randomly drawn sequences.
# Test system: WT Max(13-93) synthetic (M65Nle)
# Test: PBM 8-mer E-score (E-score (rank enrichment, -0.5 to 0.5)); higher = stronger preferential binding
# Method: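 Protein binding microarray (universal PBM chip covering all 10-mers in fixed probe flanks) with chemically synthesized human Max(13-93) bHLH-LZ analogs (not full-length Max) bearing noncanonical residues (hArg, Tha, Aib, Nle at 65) and aromatic Cys staples. Read-out per 8-mer (and its reverse complement): E-score (rank-based enrichment, -0.5 to 0.5) and Z-score of median probe intensity.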
row,Sequence,PBM 8-mer E-score
1,AGACAACG,0.246 ± 0.068
2,AGCGTGCG,0.0436 ± 0.017
3,CCCCCGCC,0.0274 ± 0.11
4,AACATGCC,0.093 ± 0.12
5,AACGTGTA,0.26 ± 0.0055
6,ACGGGGTC,-0.061 ± 0.014
7,TATAACCA,0.17 ± 0.0076
8,AAATTATC,0.158 ± 0.031
9,TAATCACA,0.201 ± 0.049
10,AAGTACAA,0.225 ± 0.15
11,GGTTATCA,0.232 ± 0.078
12,AATCATTA,0.223 ± 0.072
13,AAACCAGC,-0.182 ± 0.12
14,CAATGCGC,0.0235 ± 0.012
15,GAGTCCCA,-0.0366 ± 0.0061
16,ACATACAC,0.139 ± 0.048
17,AAGACAAT,0.228 ± 0.075
18,GCGTGGAA,0.179 ± 0.049
19,ATCCCTCC,0.0287 ± 0.088
20,ACGTTATG,0.24 ± 0.0059
21,GTTAAATA,0.257 ± 0.1
22,TAGTCCCA,-0.054 ± 0.018
23,AAGTGGAG,0.0727 ± 0.049
24,AGCTCTCA,-0.0708 ± 0.13
25,ACCACGTG,0.4956 ± 0.0014

row,Sequence,PBM 8-mer E-score
1,AATGTAAT,0.12 ± 0.11
2,AAGAACAC,0.156 ± 0.11
3,ACGTGATC,0.365 ± 0.03
4,CACGCGCG,0.224 ± 0.034
5,CGGCATGC,0.124 ± 0.05
6,CTGCATAA,0.0963 ± 0.024
7,AATTTATG,0.237 ± 0.005
8,CATGTTGA,0.256 ± 0.1
9,GCGCTAAC,-0.0628 ± 0.026
10,AATGCAAG,0.117 ± 0.074
11,CTATAACC,0.0479 ± 0.05
12,AGCAAACC,0.102 ± 0.14
13,CACATGCC,0.258 ± 0.024
14,AAGGAGCG,-0.0544 ± 0.078
15,CCCATGGG,-0.0583 ± 0.12
16,TAGGTAAA,-0.0909 ± 0.038
17,CATGTTGC,0.12965 ± 2.8e-05
18,CCATGTTC,-0.00628 ± 0.14
19,GACATATA,0.0052 ± 0.075
20,ACATGCCT,0.219 ± 0.077
21,ATCGCGCA,-0.034 ± 0.026
22,AAGCACAA,0.0693 ± 0.08
23,ATATAGTC,0.107 ± 0.0014
24,ATCAAGCA,0.113 ± 0.0099
25,AAAATTTT,0.273 ± 0.034

row,Sequence,PBM 8-mer E-score
1,ACGTGTAG,0.1905 ± 0.0018
2,TCACACGA,0.0202 ± 0.039
3,AAAGGTGA,0.0498 ± 0.1
4,ATATTCTC,0.189 ± 0.055
5,GTATTATA,0.251 ± 0.046
6,ACGTTATA,0.241 ± 0.038
7,ATTATATC,0.247 ± 0.059
8,AGGATGTG,-0.105 ± 0.014
9,ATGTTAAC,0.291 ± 0.035
10,CTATTACC,-0.0563 ± 0.029
11,AGTTATTA,0.245 ± 0.038
12,CAAGTAAC,0.0157 ± 0.17
13,GATGACAA,0.147 ± 0.014
14,CCACGTTC,0.0954 ± 0.045
15,CGCTTCTA,-0.0256 ± 0.055
16,ACCACATC,0.0678 ± 0.067
17,GCGTCGAA,0.00213 ± 0.017
18,ACCGGCAC,0.0185 ± 0.12
19,CTACTAAG,-0.104 ± 0.13
20,ATCTTGGA,-0.118 ± 0.068
21,CAGAGTGC,-0.201 ± 0.058
22,ATCATAAG,0.172 ± 0.039
23,GATAAAAC,0.141 ± 0.1
24,GTATATAA,0.102 ± 0.091
25,ATGCAACG,0.0584 ± 0.039

row,Sequence,PBM 8-mer E-score
1,TATATAAA,0.196 ± 0.099
2,ATCCATCG,-0.21 ± 0.014
3,GTGCTTGA,-0.0248 ± 0.16
4,CAAATTCA,-0.0652 ± 0.032
5,ATCAATTG,0.239 ± 0.016
6,GCGGCCGA,-0.21 ± 0.09
7,AATATGAC,0.201 ± 0.057
8,AATAGAGG,0.00232 ± 0.055
9,TGTATACA,0.307 ± 0.074
10,ATCGTCTG,-0.0768 ± 0.04
11,ATAGTCTC,0.0149 ± 0.021
12,GAGGATGC,-0.0499 ± 0.029
13,AATACAAG,0.148 ± 0.0056
14,AAATATGA,0.261 ± 0.023
15,CTGATCCC,-0.00057 ± 0.1
16,CTGTGCCC,-0.035 ± 0.08
17,TCCTTTCA,0.177 ± 0.086
18,ATTAATTG,0.128 ± 0.089
19,AGCGGAAA,-0.00668 ± 0.13
20,GGCTAGAC,-0.217 ± 0.07
21,ATAAATAG,0.18 ± 0.017
22,CGTGTGTA,0.24 ± 0.067
23,CCTCCCCC,-0.0244 ± 0.2
24,AATAATGC,0.245 ± 0.095
25,ACACGTAG,0.0871 ± 0.035

row,Sequence,PBM 8-mer E-score
1,GCAAACAC,0.156 ± 0.07
2,AGCACAGC,-0.163 ± 0.16
3,ACACATAT,0.202 ± 0.041
4,ATACTAAA,0.236 ± 0.0049
5,AGGCGTCC,-0.0473 ± 0.0037
6,AAGTCCGG,-0.0703 ± 0.083
7,ACCATTCA,0.233 ± 0.0053
8,AGCAAGCC,-0.152 ± 0.033
9,CACGTGGC,0.4858 ± 0.0018
10,CCTACTGA,0.0748 ± 0.039
11,GTCGAAAC,0.079 ± 0.031
12,ATAATATA,0.262 ± 0.069
13,AGATAACG,0.256 ± 0.041
14,CATGCAAG,0.0946 ± 0.011
15,ATTAAACC,0.0834 ± 0.057
16,CACGTAAA,0.13 ± 0.054
17,CTGTCTGA,0.00168 ± 0.0099
18,CGCGTGCC,0.124 ± 0.062
19,CCAACTCG,-0.00075 ± 0.037
20,ATTACATG,0.223 ± 0.061
21,AATAATGT,0.173 ± 0.097
22,CTGCTTTA,0.169 ± 0.061
23,AACTATAA,0.269 ± 0.028
24,AATGTATA,0.211 ± 0.048
25,ACACGTGT,0.487 ± 0.002

row,Sequence,PBM 8-mer E-score
1,AGACGTGA,0.103 ± 0.038
2,ATTTCAAG,0.112 ± 0.2
3,GAATATAA,0.179 ± 0.022
4,CGACCGTA,-0.107 ± 0.19
5,CCCGTGTC,0.0152 ± 0.049
6,TATATGAA,0.15 ± 0.097
7,AACATGGT,0.052 ± 0.061
8,CACCATTA,-0.0432 ± 0.14
9,AAAGACAG,0.091 ± 0.049
10,ATGTTATA,0.235 ± 0.069
11,AGATACAT,0.245 ± 0.022
12,GTGAACAA,0.114 ± 0.0024
13,ACACGTGG,0.4934 ± 0.00068
14,GAGCATAC,0.00326 ± 0.079
15,CTCAAGAA,0.026 ± 0.0068
16,CAGTACAC,0.0197 ± 0.13
17,GATTCATA,-0.0144 ± 0.0027
18,AATATATA,0.175 ± 0.01
19,GACGTGGA,-0.0291 ± 0.023
20,CTTGCTCC,-0.0612 ± 0.0067
21,CCGCAATC,-0.0997 ± 0.03
22,ATTAAAGC,0.133 ± 0.061
23,ACGTGACT,0.282 ± 0.0038
24,TATGATAA,0.201 ± 0.065
25,CGATTTCC,-0.13 ± 0.008

row,Sequence,PBM 8-mer E-score
1,AAGATAAC,0.266 ± 0.045
2,AAGTGTTG,0.2 ± 0.0011
3,CACACGCG,0.302 ± 0.017
4,AATCGGAG,-0.0774 ± 0.087
5,GTATTACA,0.245 ± 0.00083
6,CCACATCG,-0.114 ± 0.056
7,CGAGCGAG,0.0998 ± 0.018
8,CTATTCAC,-0.0152 ± 0.017
9,TATGATCA,0.0122 ± 0.2
10,CGACCTTA,-0.135 ± 0.088
11,AGCCGTCA,-0.0749 ± 0.036
12,ACTGTCCC,0.1452 ± 0.001
13,CACCTTCA,-0.109 ± 0.0089
14,CTCGAAAG,-0.184 ± 0.043
15,ACATATAT,0.244 ± 0.04
16,TACACAAA,0.0928 ± 0.018
17,CCACGCGG,0.433 ± 0.024
18,GTTAGAGA,-0.0703 ± 0.011
19,ATGATAAG,0.17 ± 0.054
20,ATTAGGCG,-0.0541 ± 0.021
21,CATTATCG,-0.0926 ± 0.0027
22,CGCGTGAG,0.0752 ± 0.04
23,CCGTGATC,-0.0695 ± 0.058
